BJeLR viability – BJeLR cell viability loss; BJeLR (HRASV12) viability, CellTiter-Glo ATP luminescence, 48 h; inhibition, % (concentration not given with the values); 300,000 compounds, 0.17% hits; AID 1554; in the data active = inhibition above about 50%; inconclusive = no clear call, values can overlap the other calls
Mtb UGM inh – Mtb UDP-galactopyranose mutase inhibition; P9WIQ1; purified UGM, fluorescence polarization probe displacement; inhibition, % at 10 µM; 320,000 compounds, 0.06% hits; AID 504406; in the data active = inhibition above about 10%, passing the limit was not always enough; inconclusive = no clear call, values can overlap the other calls
Rv3671c protease – Rv3671c (M. tuberculosis) protease inhibition | P9WHR9 | inhibition, % at 5.96 µM | 320,000 compounds, 0.048% hits | AID 2606; in the data active = inhibition above about 38%;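 also: extracellular domain of Rv3671c used as enzyme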
PrP UTR inh – suppresses PrP 5' UTR mRNA reporter expression; inhibition, % (test concentration not listed); cell-based PrP 5' UTR mRNA reporter, plate reader; AID 488862; 340,000 compounds, 0.35% hits; in the data active = inhibition above about 52%
FadD28 binding – blocks FadD28 binding to the bisubstrate probe; 360,000 compounds, 0.22% hits; inhibition, % at 12.5 µM; AID 588549; fluorescence polarization; in the data active = inhibition above about 8.5%, passing the limit was not always enough; inconclusive = no clear call, values can overlap the other calls
RecA splice inh – blocks M. tuberculosis RecA intein splicing; 290,000 compounds, 0.75% hits; cell-free RecA intein splicing, fluorescence; inhibition, % (test concentration not listed); in the data active = inhibition above about 30%; inconclusive = no clear call, values can overlap the other calls
Target sequence (P9WHJ3 whole entry, looked up, canonical isoform): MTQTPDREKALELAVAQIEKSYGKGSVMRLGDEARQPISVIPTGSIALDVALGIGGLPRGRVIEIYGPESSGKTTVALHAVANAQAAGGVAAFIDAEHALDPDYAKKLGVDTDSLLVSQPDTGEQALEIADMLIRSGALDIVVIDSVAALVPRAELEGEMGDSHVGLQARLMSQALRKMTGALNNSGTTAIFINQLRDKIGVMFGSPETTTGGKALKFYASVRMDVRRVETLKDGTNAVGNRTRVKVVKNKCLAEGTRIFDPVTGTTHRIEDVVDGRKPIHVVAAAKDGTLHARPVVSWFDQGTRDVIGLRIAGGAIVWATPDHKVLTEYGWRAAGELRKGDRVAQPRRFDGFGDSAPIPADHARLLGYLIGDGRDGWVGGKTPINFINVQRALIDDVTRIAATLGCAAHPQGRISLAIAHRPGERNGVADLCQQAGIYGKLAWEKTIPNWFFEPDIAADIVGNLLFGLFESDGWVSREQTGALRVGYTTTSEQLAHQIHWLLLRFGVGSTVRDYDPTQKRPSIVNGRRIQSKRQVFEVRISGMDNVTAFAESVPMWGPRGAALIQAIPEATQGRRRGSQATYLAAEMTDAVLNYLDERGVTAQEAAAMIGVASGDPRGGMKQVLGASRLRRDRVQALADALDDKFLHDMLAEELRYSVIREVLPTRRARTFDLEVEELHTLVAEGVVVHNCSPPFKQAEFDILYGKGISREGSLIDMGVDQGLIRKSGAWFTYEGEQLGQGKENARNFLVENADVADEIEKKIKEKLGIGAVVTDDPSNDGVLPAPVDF
GFP chromo cs – counter-screen: blocks GFP chromophore formation; shares compounds with RecA splice inh; cell-free GFP chromophore formation, fluorescence; EC50, µM; 2,100 compounds, 83% hits; call rule not given here
Large screens that a line does not name were inactive (follow-up assays come after a bar, where shown). Most compounds without a hit are left out; they make up all but 1.3% or so of the library.

Cc1[nH]nc2c1C1(CCN(C(=O)c3ccccc3)CC1)C(C#N)=C(N)O2	RecA splice inh 78.6 | GFP chromo cs 12.5
C/C(CC(=O)Nc1ccccn1)=N\NC(=O)c1cccc(C)c1	RecA splice inh 40.6 | GFP chromo cs 36.6
O=C(CS(=O)c1ccc(C(F)(F)F)cc1[N+](=O)[O-])Oc1ccccc1 (configuration not stated)	RecA splice inh 66.0 | GFP chromo cs 14.8
COc1ccc(S(=O)(=O)N2CCCCC2)cc1NC(=O)CNc1ccccc1N1CCCC1=O	none (no result: BJeLR viability, RecA splice inh)
Cc1[nH][nH]c(=O)c1C(c1c(C)[nH][nH]c1=O)c1cn(Cc2ccccc2Cl)c2ccccc12	RecA splice inh 98.7 (no result: Mtb UGM inh, Rv3671c protease) | GFP chromo cs 0.509
CCCCCCn1c(N2CCC(C(N)=O)CC2)nc2c1c(=O)[nH]c(=O)n2C	none
Cc1ncc(CN2CCC(C(=O)Nc3ccc(Oc4cccnc4)cc3)CC2)cn1	none
O=C(NC1CCCC1)C(c1ccc(F)cc1)N(Cc1ccccc1Cl)C(=O)CCl (configuration not stated)	RecA splice inh 49.6 | GFP chromo cs inactive
CSC(=NC(C)c1ccccc1)NS(=O)(=O)c1cccs1 (configuration not stated)	none
O=c1c(Cl)c(Nc2cccc(Cl)c2)cnn1-c1nc2ccccc2s1	none
Cc1cccc(C(O)c2ncc(-c3ccccc3)[nH]2)c1C (configuration not stated)	none (no result: BJeLR viability, Mtb UGM inh, Rv3671c protease, PrP UTR inh, RecA splice inh)
CC(=O)NCCNc1nc2cc(-c3ccc4c(ccn4C)c3)sc2c(=O)n1C	none (no result: BJeLR viability, Mtb UGM inh, Rv3671c protease, PrP UTR inh, RecA splice inh)
CN1CCN(NC(=O)CSc2ccc(Cl)cc2Cl)CC1	none
CCOc1ccc(-c2nnc3n2N=C(c2ccc(OC)cc2)CS3)cc1	none
O=C(CN1C(=O)/C(=C2\SC(=S)N(CCS(=O)(=O)O)C2=O)c2ccccc21)Nc1cccc(Br)c1	RecA splice inh 46 | GFP chromo cs 25
CC(=O)OCCCNc1cc(Sc2ccc(C)cc2)c2nonc2c1[N+](=O)[O-]	none
Cc1c(C(=O)NN)nn(-c2ccc(Cl)cc2)c(=O)c1C#N	RecA splice inh 43 (no result: BJeLR viability) | GFP chromo cs 31
COc1ccc(C(=O)Nc2ccncc2)cc1[N+](=O)[O-]	RecA splice inh 39 (no result: Rv3671c protease) | GFP chromo cs inactive
Cc1[nH]nc2c1C1(CCC(c3ccccc3)CC1)C(C#N)=C(N)O2 (configuration not stated)	RecA splice inh 77.0 | GFP chromo cs 25.3
CCOc1cc(CNc2ccc3cn[nH]c3c2)ccc1OC	RecA splice inh 77 | GFP chromo cs 12
COC(=O)c1cc(C)nc2c1C(=O)C(=O)C=C2N1CCOCC1	FadD28 binding inconclusive, RecA splice inh 95.9 | GFP chromo cs 0.968
COc1ccc(NC2=NC(=S)N(c3ccccc3C)C23CCCCC3)cc1	none
O=C(NCc1ccc(F)cc1)c1cc(C2CCCCN2C(=O)CCCc2ccccc2)on1 (configuration not stated)	none (no result: BJeLR viability, Mtb UGM inh, Rv3671c protease, PrP UTR inh, RecA splice inh)
COc1cc2c(cc1OC)C1(Nc3c-2c(Cc2ccccc2)nn3-c2ccccc2)C(=O)Nc2ccccc21 (configuration not stated)	RecA splice inh 35 | GFP chromo cs inactive
CCOC(=O)c1[nH]c(=O)c2ccccc2c1O	RecA splice inh 56.0 | GFP chromo cs 26.4
CCN1C(=C2C(=O)c3ccccc3C2=O)C=Cc2ccccc21	none
CCOc1cccc(CNc2ccc(O)cc2)c1OCc1ccc(Cl)cc1	none
Cc1ccc(C)c(Sc2ccc(NC(=O)CCl)cc2)c1	RecA splice inh 91.2 (no result: PrP UTR inh, FadD28 binding) | GFP chromo cs 6.96
O=C(O)C(SC(C(=O)O)c1ccccc1)c1ccccc1 (configuration not stated)	none (no result: BJeLR viability, Mtb UGM inh, Rv3671c protease, RecA splice inh)
Cc1cccc(N(Cc2ccccc2)C(=O)CCl)c1	RecA splice inh 58 (no result: Mtb UGM inh, Rv3671c protease) | GFP chromo cs 9.9
COCCN(C(=O)CCl)C(C(=O)NC1CCCCC1)c1ccccc1C (configuration not stated)	RecA splice inh 46.6 | GFP chromo cs 25.6
CCC(C)(C)C1CCc2[nH]nc(C(=O)NC3CCCC3)c2C1 (configuration not stated)	none (no result: BJeLR viability, RecA splice inh)
O=C(COC(=O)C1CC(=O)N(Cc2ccco2)C1)c1ccc(OC(=O)c2ccco2)cc1 (configuration not stated)	RecA splice inh 35 | GFP chromo cs inactive

High-throughput results from PubChem BioAssay.
